Source: PubChem BioAssay (EPA / NIEHS)
Where “and” joins values, the source holds several entries; their conditions need not be identical. Equal values may be shown once. Some compounds were tested as several samples or in several runs, with calls that do not always agree. Calls of active or inactive are those of the source. The calls were made as follows: active = hit-call score of the fitted dose curve at least 0.9, where 1 is the maximum; inactive = score below 0.9.

How the values were obtained:
[1] = read-out: Thrombomodulin, THBD (gene 7056); assay: BSK_CASM3C_Thrombomodulin: BioMAP Diversity Plus: CASM3C Assay for Thrombomodulin Biomarker Activity (AID 2283051); conditions: primary human coronary artery smooth muscle cells; actives raise or lower the signal;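 also: thrombomodulin protein level measured by ELISA 24 h after dosing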
[2] = read-out: Tissue Factor, F3 (gene 2152); assay: BSK_CASM3C_TissueFactor: BioMAP Diversity Plus: CASM3C Assay for Tissue Factor Biomarker Activity (AID 2283052); conditions: primary human coronary artery smooth muscle cells; actives raise or lower the signal;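 also: cell surface tissue factor protein level read by ELISA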
[3] = read-out: Interferon-gamma inducible Protein 10 (IP10), CXCL10 (gene 3627); assay: BSK_hDFCGF_IP10: BioMAP Diversity Plus: hDFCGF Assay for Interferon-gamma inducible Protein 10 (IP10) Biomarker Activity (AID 2283053); conditions: primary human foreskin fibroblasts; actives raise or lower the signal
Method in brief: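 IP-10 levels, quantified by ELISA, are taken from human foreskin fibroblast cultures 24 h after chemical treatment, with DMSO serving as negative control and baseline for bidirectional analysis.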

[4] = read-out: Urokinase-type plasminogen activator receptor (uPAR), PLAUR (gene 5329); assay: BSK_CASM3C_uPAR: BioMAP Diversity Plus: CASM3C Assay for Urokinase-type plasminogen activator receptor (uPAR) Biomarker Activity (AID 2283054); conditions: primary human coronary artery smooth muscle cells; actives raise or lower the signal;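 also: cell-surface uPAR protein level quantified by ELISA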
[5] = read-out: Vascular cell adhesion molecule 1 (VCAM1), VCAM1 (gene 7412); assay: BSK_CASM3C_VCAM1: BioMAP Diversity Plus: CASM3C Assay for Vascular cell adhesion molecule 1 (VCAM1) Biomarker Activity (AID 2283055); conditions: primary human coronary artery smooth muscle cells; actives raise or lower the signal;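 also: VCAM-1 protein level quantified by ELISA on the cells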
[6] = read-out: Collagen III, COL3A1 (gene 1281); assay: BSK_hDFCGF_CollagenIII: BioMAP Diversity Plus: hDFCGF Assay for Collagen III Biomarker Activity (AID 2283056); conditions: primary human foreskin fibroblasts; actives raise or lower the signal
Method in brief: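 ELISA read-out of collagen III from human skin fibroblast cultures sampled 24 h post-dosing. Values were derived by bidirectional fitting relative to the DMSO vehicle control.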

[7] = read-out: Epidermal growth factor receptor (EGFR), EGFR (gene 1956); assay: BSK_hDFCGF_EGFR: BioMAP Diversity Plus: hDFCGF Assay for Epidermal growth factor receptor (EGFR) Biomarker Activity (AID 2283057); conditions: primary human foreskin fibroblasts; actives raise or lower the signal
Method in brief: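 Measured by ELISA: EGFR levels on primary human foreskin fibroblasts 24 h after chemical treatment, analysed relative to DMSO with bidirectional fitting.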

[8] = read-out: Interleukin-8 (IL8), CXCL8 (gene 3576); assay: BSK_hDFCGF_IL8: BioMAP Diversity Plus: hDFCGF Assay for Interleukin-8 (IL8) Biomarker Activity (AID 2283058); conditions: primary human foreskin fibroblasts; actives raise or lower the signal
Method in brief: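 Cells used are human skin primary fibroblasts. Chemical is added, cultures run 24 h, then IL-8 is quantified by ELISA, and gain or loss versus DMSO control is fitted in both directions.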

[9] = BSK_hDFCGF_Proliferation: Cell Proliferation Assessment in the BioMAP Diversity Plus: hDFCGF Assay (AID 2283059); conditions: primary human foreskin fibroblasts;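 also: curves fitted for both rise and fall of signal versus DMSO baseline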
Method in brief: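 Total protein read at 560 nm after 0.1% SRB staining of TCA-fixed human skin fibroblasts, […]. Activity is fitted in both directions relative to DMSO as baseline.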

[10] = read-out: Macrophage colony-stimulating factor (MCSF), CSF1 (gene 1435); assay: BSK_hDFCGF_MCSF: BioMAP Diversity Plus: hDFCGF Assay for Macrophage colony-stimulating factor (MCSF) Biomarker Activity (AID 2283060); conditions: primary human foreskin fibroblasts; actives raise or lower the signal
Method in brief: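 Primary human foreskin fibroblasts dosed with chemical; 24 h later, M-CSF quantified by ELISA; curves fitted in both directions vs DMSO negative control.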

[11] = BSK_hDFCGF_SRB: Viability Assessment in the BioMAP Diversity Plus: hDFCGF Assay (AID 2283061); conditions: primary human foreskin fibroblasts;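 also: cells exposed to compound for 24 h before the read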
Method in brief: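 Readout is SRB absorbance at 560 nm, reflecting total protein in parallel cultures of human foreskin fibroblasts harvested 24 h after chemical dosing. Activity was fitted bidirectionally relative to DMSO.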

[12] = read-out: TIMP metallopeptidase inhibitor 1 (TIMP1), TIMP1 (gene 7076); assay: BSK_hDFCGF_TIMP1: BioMAP Diversity Plus: hDFCGF Assay for TIMP metallopeptidase inhibitor 1 (TIMP1) Biomarker Activity (AID 2283062); conditions: primary human foreskin fibroblasts; actives raise or lower the signal
Method in brief: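 Human skin fibroblasts (primary), hDFCGF system; compound exposure 24 h; TIMP-1 by ELISA; bidirectional fit vs DMSO negative control; overt cytotoxicity by SRB in parallel wells.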

[13] = read-out: Monokine induced gamma interferon (MIG), CXCL9 (gene 4283); assay: BSK_hDFCGF_MIG: BioMAP Diversity Plus: hDFCGF Assay for Monokine induced gamma interferon (MIG) Biomarker Activity (AID 2283063); conditions: primary human foreskin fibroblasts; actives raise or lower the signal
Method in brief: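 Chemicals were added to primary human foreskin fibroblast cultures, which were sampled 24 h later. MIG levels were then quantified by ELISA and responses fitted in both directions relative to DMSO.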

[14] = read-out: Matrix Metallopeptidase 1 (MMP1), MMP1 (gene 4312); assay: BSK_hDFCGF_MMP1: BioMAP Diversity Plus: hDFCGF Assay for Matrix Metallopeptidase 1 (MMP1) Biomarker Activity (AID 2283064); conditions: primary human foreskin fibroblasts; actives raise or lower the signal
Method in brief: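 hDFCGF primary fibroblasts (human foreskin); chemical added; 24 h; MMP1 by ELISA; bidirectional fit vs DMSO.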

[15] = read-out: Vascular cell adhesion molecule 1 (VCAM1), VCAM1 (gene 7412); assay: BSK_hDFCGF_VCAM1: BioMAP Diversity Plus: hDFCGF Assay for Vascular cell adhesion molecule 1 (VCAM1) Biomarker Activity (AID 2283065); conditions: primary human foreskin fibroblasts; actives raise or lower the signal;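 as to AC50: VCAM-1 protein level quantified by ELISA after 24 h chemical exposure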
Method in brief: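 Human foreskin fibroblast primary cells, chemical exposure 24 h; VCAM-1 by ELISA; bidirectional fit, DMSO = negative control/baseline.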

[16] = read-out: Plasminogen activator inhibitor-1 (PAI1), SERPINE1 (gene 5054); assay: BSK_hDFCGF_PAI1: BioMAP Diversity Plus: hDFCGF Assay for Plasminogen activator inhibitor-1 (PAI1) Biomarker Activity (AID 2283066); conditions: primary human foreskin fibroblasts; actives raise or lower the signal
Method in brief: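 PAI-1 levels, determined by ELISA, served as the endpoint in human foreskin fibroblast cultures exposed to compound for 24 h, with DMSO as baseline.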

[17] = read-out: Intercellular Adhesion Molecule 1 (ICAM1), ICAM1 (gene 3383); assay: BSK_KF3CT_ICAM1: BioMAP Diversity Plus: KF3CT Assay for Intercellular Adhesion Molecule 1 (ICAM1) Biomarker Activity (AID 2283067); conditions: primary human keratinocytes with fibroblasts; actives raise or lower the signal
Method in brief: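 ICAM-1 levels are measured by ELISA 24 h after dosing a primary human co-culture of keratinocytes and foreskin fibroblasts. Activity in either direction is fitted relative to DMSO vehicle.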

[18] = read-out: Interferon-gamma inducible Protein 10 (IP10), CXCL10 (gene 3627); assay: BSK_KF3CT_IP10: BioMAP Diversity Plus: KF3CT Assay for Interferon-gamma inducible Protein 10 (IP10) Biomarker Activity (AID 2283068); conditions: primary human keratinocytes with fibroblasts; actives raise or lower the signal
Method in brief: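 Human keratinocyte plus foreskin fibroblast primary co-culture exposed to test chemical for 24 h; IP-10 measured by ELISA. Concentration-response fitted bidirectionally against DMSO control as baseline.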

[19] = BSK_KF3CT_SRB: Viability Assessment in the BioMAP Diversity Plus: KF3CT Assay (AID 2283069); conditions: primary human keratinocytes with fibroblasts;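 also: total protein by sulforhodamine B staining as a cytotoxicity measure; read 24 h after compound addition; fitted for both signal gain and loss against DMSO baseline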
Method in brief: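 Keratinocytes co-cultured with foreskin fibroblasts (human primary); chemical added, 24 h; fix 10% TCA, stain 0.1% SRB, A560. Bidirectional fit vs DMSO.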

[20] = read-out: Interleukin-1 alpha (IL1a), IL1A (gene 3552); assay: BSK_KF3CT_IL1a: BioMAP Diversity Plus: KF3CT Assay for Interleukin-1 alpha (IL1a) Biomarker Activity (AID 2283070); conditions: primary human keratinocytes with fibroblasts; actives raise or lower the signal
Method in brief: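 Chemicals were dosed onto co-cultured human keratinocytes and foreskin fibroblasts, IL-1a was quantified by ELISA at 24 h, and activity was fitted in both directions relative to DMSO controls.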

Measured: AC50

C=C(C)[C@H]1Cc2c(ccc3c2O[C@@H]2COc4cc(OC)c(OC)cc4[C@@H]2C3=O)O1
active: [1] 0.164 µM | [7] 0.771 µM | [9] 0.486 µM | [15] 7.69 µM | [18] 31.8 µM | [19] 3.97 µM
inactive: all other assays above

Nc1c(Cl)cc([N+](=O)[O-])cc1Cl
active: [3] 3.97 µM | [9] 27.6 µM | [14] 4.71 µM
inactive: all other assays above

C#CCC1=C(C)C(OC(=O)C2C(C=C(C)C)C2(C)C)CC1=O (centres undefined)
inactive: [1] | [2] | [4] | [5] | [7] | [12] | [17] | [18] | [20]
active: [3] 29.6 µM | [6] 29.4 µM | [8] 37.8 µM | [9] 31.5 µM | [10] 29.2 µM | [11] 33.3 µM | [13] 37 µM | [14] 31.6 µM | [15] 34.8 µM | [16] 32 µM | [19] 22.3 µM

CC(COc1ccc(Oc2ccccc2)cc1)Oc1ccccn1 (centres undefined)
active: [9] 10.8 µM
not listed: [14]
inactive: all other assays above

COc1ccc(C(=CC(=O)N2CCOCC2)c2ccc(Cl)cc2)cc1OC
active: [5] 7.56 µM | [16] 7.96 µM
inactive: all other assays above

CN(C)[C@@H]1C(=O)C(C(N)=O)=C(O)[C@@]2(O)C(=O)C3=C(O)c4c(O)cccc4[C@@](C)(O)[C@H]3[C@H](O)[C@@H]12
active: [3] 29.9 µM | [9] 19.6 µM and 13.9 µM | [10] 23.3 µM | [13] 31.6 µM | [15] 28.6 µM
inactive: [1] | [2] | [3] | [4] | [5] | [6] | [7] | [8] | [9] | [10] | [11] | [12] | [13] | [14] | [15] | [16] | [17] | [18] | [19] | [20]
